Laboratory results: the supplement of paper PMC7530171
Where a name gives a salt, the structure may show the parent alone. ± gives the standard deviation.

Test system: THP-1
Test: THP-1 cell loss relative to DMSO control; higher = more host cell loss (toxicity); extreme values may be limits of the assay
Conditions: 10 µM; 4 days; infection: M. tuberculosis H37Rv
Procedure: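 OICR kinase inhibitor library screened in duplicate at 10 uM against M. tuberculosis-infected THP-1 macrophages, 4 days at 37 C. THP-1 cell loss (cytotoxicity or loss of adherence) was quantified from Hoechst-stained nuclei counts by high-content imaging and normalised to the 1% DMSO control; 100 = complete loss of host cells.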

**Q.** For `COc1cc2ncn(-c3cc(OCc4ccccc4C(F)(F)F)c(C(N)=O)s3)c2cc1OC`, which THP-1 cell loss is on record?
**A.** The THP-1 cell loss was 12.2 ± 11%.

**Q.** How did the THP-1 cell loss turn out when `O=C(Nc1ccc(-c2cn[nH]c2)cc1)C1COc2ccccc2O1` (stereo not given) [Rho Kinase Inhibitor V] was run?
**A.** The THP-1 cell loss was 6.82 ± 9.6%.

**Q.** Which THP-1 cell loss does the source give for `CS(=O)(=O)N1CCN(Cc2cc3nc(-c4cccc5[nH]ncc45)nc(N4CCOCC4)c3s2)CC1` [GDC-0941 bismesylate] here?
**A.** Its THP-1 cell loss is 38 ± 2.2%.

**Q.** Which THP-1 cell loss does the source give for `CC(C)(C)c1nc2c3cc[nH]c(=O)c3c3cc(F)ccc3c2[nH]1` [Merck-5] here?
**A.** Its THP-1 cell loss is 46.3 ± 11%.

**Q.** Which THP-1 cell loss does the source give for `Cc1cccc(-c2nn(C(=S)Nc3ccccc3)cc2-c2ccnc3ccccc23)n1` here?
**A.** Its THP-1 cell loss is 2.37 ± 3.4%.

**Q.** Which THP-1 cell loss does the source give for `N#Cc1c(-c2ccccc2)cc(-c2cc(Br)ccc2O)[nH]c1=O` here?
**A.** Its THP-1 cell loss is 8.6 ± 8.9%.

**Q.** `CC#CC(=O)Nc1ccc2ncnc(Nc3cccc(Br)c3)c2c1` was tested. Which THP-1 cell loss did it give?
**A.** The THP-1 cell loss was 89.6 ± 15%.

**Q.** Which THP-1 cell loss does the source give for `Oc1cc(-c2nc(-c3ccccc3)[nH]c2-c2ccncc2)ccc1Cl` here?
**A.** Its THP-1 cell loss is 100%.

**Q.** `CC(C)c1cnn2c(NCc3ccccc3)cc(NCCCCCCN)nc12` [BS-181 hydrochloride] was tested. Which THP-1 cell loss did it give?
**A.** The THP-1 cell loss was 90.8 ± 13%.

**Q.** `Cn1c(=O)n(-c2ccc(C(C)(C)C#N)cc2)c2c3cc(-c4cnc5ccccc5c4)ccc3ncc21` was tested. Which THP-1 cell loss did it give?
**A.** Its THP-1 cell loss is 36.6 ± 7.3%.

**Q.** Which THP-1 cell loss does the source give for `CO[C@H]1C[C@@H]2CC[C@@H](C)[C@@](O)(O2)C(=O)C(=O)N2CCCC[C@H]2C(=O)O[C@H]([C@H](C)C[C@@H]2CC[C@@H](OC(=O)C(C)(CO)CO)[C@H](OC)C2)CC(=O)[C@H](C)/C=C(\C)[C@@H](O)[C@@H](OC)C(=O)[C@H](C)C[C@H](C)/C=C/C=C/C=C/1C` [Temsirolimus] here?
**A.** The THP-1 cell loss was 43 ± 2%.

**Q.** How did the THP-1 cell loss turn out when `O=C1NCCc2[nH]c(-c3ccncc3)cc21` was run?
**A.** Its THP-1 cell loss is 100%.

**Q.** How did the THP-1 cell loss turn out when `COc1cc(CCc2cc(NC(=O)c3ccc(N4CC(C)NC(C)C4)cc3)n[nH]2)cc(OC)c1` (stereo not given) was run?
**A.** Its THP-1 cell loss is 45.7 ± 11%.

**Q.** How did the THP-1 cell loss turn out when `Nc1ncnc2c1c(I)cn2[C@@H]1O[C@H](CO)[C@@H](O)[C@H]1O` [5-Iodotubercidin] was run?
**A.** Its THP-1 cell loss is 100%.

**Q.** With `N#CC[C@H](C1CCCC1)n1cc(-c2ncnc3[nH]ccc23)cn1` as the molecule, how does the THP-1 cell loss read?
**A.** Its THP-1 cell loss is 26.3 ± 7.9%.

**Q.** How did the THP-1 cell loss turn out when `Cc1nc(Nc2ncc(C(=O)Nc3c(C)cccc3Cl)s2)cc(N2CCN(CCO)CC2)n1` [Dasatinib] was run?
**A.** Its THP-1 cell loss is 34.7 ± 4.4%.

**Q.** How did the THP-1 cell loss turn out when `C[C@]1(O)C[C@@H](c2nc(-c3ccc4ccc(-c5ccccc5)nc4c3)c3c(N)nccn32)C1` was run?
**A.** Its THP-1 cell loss is 38.5 ± 4%.

**Q.** For `Cc1cc(Nc2cc(N3CCN(C)CC3)nc(Sc3ccc(NC(=O)C4CC4)cc3)n2)n[nH]1`, which THP-1 cell loss is on record?
**A.** The THP-1 cell loss was 22.3 ± 16%.

**Q.** How did the THP-1 cell loss turn out when `N#C/C(=C\c1ccc(O)c(O)c1)C(=O)Nc1ccccc1` was run?
**A.** The THP-1 cell loss was 9.72 ± 2.5%.

**Q.** How did the THP-1 cell loss turn out when `NC(=O)Nc1cc(-c2cccc(F)c2)sc1C(=O)N[C@H]1CCCNC1` was run?
**A.** The THP-1 cell loss was 84.2 ± 22%.

**Q.** Which THP-1 cell loss does the source give for `NC1(c2ccc(-c3nc4ccn5c(=O)[nH]nc5c4cc3-c3ccccc3)cc2)CCC1` here?
**A.** The THP-1 cell loss was 34.3 ± 6.7%.

**Q.** For `C#Cc1cccc(Nc2ncnc3cc(OCCOC)c(OCCOC)cc23)c1` [Erlotinib HCl], which THP-1 cell loss is on record?
**A.** The THP-1 cell loss was 5.26 ± 7.4%.

**Q.** Which THP-1 cell loss does the source give for `COc1cc2c(Nc3ccc(NC(=O)c4ccccc4)cc3)ncnc2cc1OCCCN1CCOCC1` here?
**A.** The THP-1 cell loss was 27.2 ± 1.4%.

**Q.** With `CO[C@H]1C[C@@H]2CC[C@@H](C)[C@@](O)(O2)C(=O)C(=O)N2CCCC[C@H]2C(=O)O[C@H]([C@H](C)C[C@@H]2CC[C@@H](O)[C@H](OC)C2)CC(=O)[C@H](C)/C=C(\C)[C@@H](O)[C@@H](OC)C(=O)[C@H](C)C[C@H](C)/C=C/C=C/C=C/1C` [Rapamycin] as the molecule, how does the THP-1 cell loss read?
**A.** Its THP-1 cell loss is 33.4 ± 6.3%.

**Q.** With `CS(=O)(=O)CCNCc1nc(-c2ccc3ncnc(Nc4ccc(OCc5cccc(F)c5)c(Cl)c4)c3c2)cs1` as the molecule, how does the THP-1 cell loss read?
**A.** Its THP-1 cell loss is 37.5 ± 15%.

**Q.** Which THP-1 cell loss does the source give for `CC[C@@H]1C(=O)N(C)c2cnc(Nc3ccc(C(=O)NC4CCN(C)CC4)cc3OC)nc2N1C1CCCC1` here?
**A.** Its THP-1 cell loss is 100%.

**Q.** How did the THP-1 cell loss turn out when `NCc1ccc(Nc2ncc(F)c(Nc3ccccc3)n2)cc1` [Dianilinopyrimidine_01] was run?
**A.** Its THP-1 cell loss is 88.5 ± 16%.

**Q.** For `C[C@@H]1CN(CC(=O)Nc2ccc3c(c2)Cc2cccc(-c4cc(=O)cc(N5CCOCC5)o4)c2S3)C[C@H](C)O1`, which THP-1 cell loss is on record?
**A.** The THP-1 cell loss was 100%.

**Q.** `Oc1ccc(Nc2nc(-c3ccc(Cl)cc3)cs2)cc1` [2-(p-Hydroxyanilino)-4-(p-chlorophenyl) thiazole] was tested. Which THP-1 cell loss did it give?
**A.** Its THP-1 cell loss is 100%.

**Q.** For `N#CCc1ccc(Nc2nc(Nc3cc(C4CCC4)[nH]n3)c3ccccc3n2)cc1`, which THP-1 cell loss is on record?
**A.** Its THP-1 cell loss is 100%.

**Q.** `COc1cc(C[C@H]2C(=O)OC[C@@H]2Cc2ccc(OC)c(OC)c2)ccc1O` [Arctigenin] was tested. Which THP-1 cell loss did it give?
**A.** Its THP-1 cell loss is 35 ± 18%.

**Q.** How did the THP-1 cell loss turn out when `C[C@@H](Oc1cc(-n2cnc3ccc(CN4CCN(C)CC4)cc32)sc1C(N)=O)c1ccccc1C(F)(F)F` was run?
**A.** Its THP-1 cell loss is 23.7 ± 4.8%.

**Q.** `NS(=O)(=O)c1ccc(Nc2nc(OCC3CCCCC3)c3[nH]cnc3n2)cc1` was tested. Which THP-1 cell loss did it give?
**A.** The THP-1 cell loss was 0.876 ± 1.2%.

**Q.** For `CCCOc1ccc(/C=C2/SC(=O)NC2=O)cc1` [PIM1/2 Kinase Inhibitor VI], which THP-1 cell loss is on record?
**A.** Its THP-1 cell loss is 4.36 ± 6.2%.

**Q.** For `Cc1cc(C(=O)N2CCN(c3cccc(Cl)c3)CC2)n(-c2ccccc2)n1`, which THP-1 cell loss is on record?
**A.** The THP-1 cell loss was 23.2 ± 25%.

**Q.** With `CC[C@H](CO)Nc1nc(NCc2ccccc2)c2ncn(C(C)C)c2n1` [Roscovitine] as the molecule, how does the THP-1 cell loss read?
**A.** Its THP-1 cell loss is 53.5 ± 2.5%.

**Q.** With `CO[C@H]1C[C@@H]2CC[C@@H](C)[C@@](O)(O2)C(=O)C(=O)N2CCCC[C@H]2C(=O)O[C@H]([C@H](C)C[C@@H]2CC[C@@H](OCCO)[C@H](OC)C2)CC(=O)[C@H](C)/C=C(\C)[C@@H](O)[C@@H](OC)C(=O)[C@H](C)C[C@H](C)/C=C/C=C/C=C/1C` [Everolimus] as the molecule, how does the THP-1 cell loss read?
**A.** Its THP-1 cell loss is 22 ± 0.045%.

**Q.** `Cc1[nH]c(/C=C2\C(=O)Nc3ccccc32)c(C)c1CCC(=O)O` was tested. Which THP-1 cell loss did it give?
**A.** The THP-1 cell loss was 5 ± 7.1%.

**Q.** With `COc1cc2ncnc(Nc3ccc(O)cc3)c2cc1OC` [Janex-1] as the molecule, how does the THP-1 cell loss read?
**A.** The THP-1 cell loss was 10.7 ± 0.54%.

**Q.** With `CN(C)CCCn1cc(C2=C(c3c[nH]c4ccccc34)C(=O)NC2=O)c2ccccc21` [Bisindolylmaleimide I hydrochloride] as the molecule, how does the THP-1 cell loss read?
**A.** Its THP-1 cell loss is 100%.
